Our source for the AC50 and outcome values is PubChem BioAssay (EPA / NIEHS).

Inconclusive results are not listed. Calls of active or inactive are those of the source. Rule for the calls, unless noted: active = hit-call score of the fitted dose curve at least 0.9, where 1 is the maximum; inconclusive = response in the unintended direction; inactive = score below 0.9.

Experiment [1] concerns the target Aryl hydrocarbon receptor (Homo sapiens) (UniProt P35869). Put plainly: ATG_Ahr_CIS: Attagene CIS-FACTORIAL HepG2 Assay for human Aryl Hydrocarbon Receptor (Ahr) (AID 2282930; active = hit-call score of the fitted dose curve at least 0.9, where 1 is the maximum; inactive = score below 0.9). The conditions noted are these: HepG2 AhR cis-factorial reporter transcription; actives raise or lower the signal. The gist of the method:
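HepG2, transient MRTU (cis) transfection, 24 h exposure. RNA → cDNA → PCR → 6-FAM primer extension → HpaI 2 h 37 C → CE. Fit: bidirectional, DMSO baseline.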

Experiment [2] in a line: ATG_AP_2_CIS: Attagene CIS-FACTORIAL HepG2 Assay for human Activator Protein 2 (AP-2) (AID 2282932; active = hit-call score of the fitted dose curve at least 0.9, where 1 is the maximum; inactive = score below 0.9). Particulars: HepG2 AP-2 cis-reporter, Attagene transcription factor profiling; actives raise or lower the signal. The gist of the method:
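Endogenous transcription factor activity is reported through transfected multiplex reporter constructs in HepG2, after 24 h of compound exposure. Transcripts were quantified by RT-PCR and capillary electrophoresis of fluorescent fragments. Bidirectional fit against DMSO.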

The target in experiment [3] is Peroxisome proliferator-activated receptor gamma (Homo sapiens) (UniProt P37231). As to the kind of experiment: ATG_PPARg_TRANS: Attagene TRANS-FACTORIAL HepG2 Assay for human Peroxisome Proliferator-activated Receptor-gamma (PPARg) (AID 2283007). In short, it runs like this: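 After 24 h of chemical exposure, transfected HepG2 cells carrying PPARγ-Gal4 chimera reporter constructs are lysed for RNA. Reporter transcripts are measured by RT-PCR and capillary electrophoresis with fluorescent labelling, and gain of signal is fitted versus DMSO.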
Sequence of Peroxisome proliferator-activated receptor gamma (Homo sapiens) (P37231 whole entry, looked up, the tested form may be a part): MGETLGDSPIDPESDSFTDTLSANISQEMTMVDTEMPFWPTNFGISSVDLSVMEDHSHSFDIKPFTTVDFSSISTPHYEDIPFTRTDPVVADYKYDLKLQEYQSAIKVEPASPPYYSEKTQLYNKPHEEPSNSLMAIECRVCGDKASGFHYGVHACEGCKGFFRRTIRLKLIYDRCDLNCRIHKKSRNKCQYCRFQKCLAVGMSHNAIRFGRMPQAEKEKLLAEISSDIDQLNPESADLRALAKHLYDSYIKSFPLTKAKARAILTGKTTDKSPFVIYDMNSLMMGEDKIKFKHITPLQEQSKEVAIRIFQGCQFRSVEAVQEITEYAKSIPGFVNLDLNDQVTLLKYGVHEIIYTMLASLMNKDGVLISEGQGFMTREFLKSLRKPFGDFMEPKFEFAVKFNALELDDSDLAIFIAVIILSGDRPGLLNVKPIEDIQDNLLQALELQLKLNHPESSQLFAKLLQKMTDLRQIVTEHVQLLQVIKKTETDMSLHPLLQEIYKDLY

Experiment [4] has as its target human RAR-related Orphan Receptor beta (RORb), RORB (gene 6096) (UniProt Q92753). As to the kind of experiment: ATG_RORb_TRANS: Attagene TRANS-FACTORIAL HepG2 Assay for human RAR-related Orphan Receptor beta (RORb) (AID 2283010). In short, it runs like this:
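Transfect HepG2 with multiple GAL4-UAS reporter transcription units; dose chemicals for 24 h; isolate RNA, reverse-transcribe and PCR-amplify reporter sequences; label, digest and resolve fragments by capillary electrophoresis; fit increases relative to DMSO.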

For experiment [5], the target named is Oxysterols receptor LXR-beta (Homo sapiens) (UniProt P55055). As to the kind of experiment: ATG_LXRb_TRANS: Attagene TRANS-FACTORIAL HepG2 Assay for human Liver X Receptor beta (LXRb) (AID 2282981). The conditions noted are these: HepG2 Attagene TRANS GAL4-LXRb reporter, mRNA. The gist of the method:
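After 24 h chemical treatment of transfected HepG2 cells carrying exogenous NR-Gal4 chimeras, reporter mRNA was quantified by fluorescent RT-PCR and capillary electrophoresis; activity taken as increase over DMSO controls.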

Experiment [6] addresses human Vitamin D Receptor (VDR), VDR (gene 7421) (UniProt P11473). Put plainly: ATG_VDR_TRANS: Attagene TRANS-FACTORIAL HepG2 Assay for human Vitamin D Receptor (VDR) (AID 2283022). In short, it runs like this: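 HepG2 cells were transiently transfected with multiple GAL4-UAS reporter units, so signal reflects exogenous chimeric receptor-Gal4 activity. After 24 h compound exposure, reporter mRNA was measured by RT-PCR, fluorescent labelling and capillary electrophoresis, fitted for gain of signal versus DMSO.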

Experiment [7] is described as follows: ACEA_AR_agonist_AUC_viability: ACEA Biosciences xCELLigence Real-Time Cell Analysis on Androgen Receptor Agonism for Viability (AID 2283775). In short, it runs like this:
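22Rv1 cells; impedance growth kinetics; 8-pt 1:4 dilutions from 100 uM top final, ≤0.5% DMSO; n = 2; 80 h read; AUC viability, loss-of-signal vs DMSO.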

A short description of experiment [8]: ACEA_AR_antagonist_AUC_viability: ACEA Biosciences xCELLigence Real-Time Cell Analysis on Androgen Receptor Antagonism for Viability (AID 2283776).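 Note: 22Rv1 human prostate cancer cells growing on impedance electrode plates; hits lower the growth signal relative to DMSO meaning cytotoxicity.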 In short, it runs like this: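 Impedance read-out (RT-CES): area under growth curve at 80 h post-dose, loss of signal scored vs DMSO baseline. 22Rv1 cells; 8-pt 1:4 series, top 100 uM final, ≤0.5% DMSO; biological duplicate.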

Experiment [9] deals with Nuclear receptor subfamily 1 group I member 3 (Homo sapiens) (UniProt Q14994). Put plainly: ATG_CAR_TRANS: Attagene TRANS-FACTORIAL HepG2 Assay for human Constitutive Androstane Receptor (CAR) (AID 2282969).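 Note: activators raise reporter mRNA above DMSO so AC50 marks induction.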 The conditions noted are these: HepG2 Attagene TRANS-FACTORIAL CAR reporter. In short, it runs like this:
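Signal is reporter mRNA induction relative to DMSO, measured 24 h after dosing by RT-PCR with fluorescent primer extension and capillary electrophoresis. Human HepG2 liver cells carried transiently transfected chimeric NR-Gal4/GAL4-UAS reporter constructs.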

Experiment [10] can be described thus: ATG_ERE_CIS: Attagene CIS-FACTORIAL HepG2 Assay for Estrogen Response Element (ERE) (AID 2282940; active = hit-call score of the fitted dose curve at least 0.9, where 1 is the maximum; inactive = score below 0.9). Particulars: HepG2 ERE cis-reporter, Attagene RNA transcript; actives raise or lower the signal. The gist of the method:
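After a 24 h chemical treatment, RNA from reporter-transfected HepG2 cells is reverse-transcribed, PCR-amplified and fluorescently labelled. Fragments separated by capillary electrophoresis give reporter signal; DMSO serves as negative control.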

Experiment [11] deals with Estrogen receptor (Homo sapiens) (UniProt P03372). As to the kind of experiment: ATG_ERa_TRANS: Attagene TRANS-FACTORIAL HepG2 Assay for human Estrogen Receptor alpha (ERa) (AID 2282970). The conditions noted are these: HepG2 Attagene TRANS ERa GAL4 reporter, mRNA. The gist of the method:
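One of 30 multiplexed endpoints from a HepG2 TRANS system, this one reports ERa-Gal4-driven reporter mRNA. Transcripts were quantified 24 hours post-dosing by fluorescent RT-PCR and capillary electrophoresis, with activity scored as induction over DMSO.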

Experiment [12] addresses Steroid hormone receptor ERR1 (Homo sapiens) (UniProt P11474). As to the kind of experiment: ATG_ERRa_TRANS: Attagene TRANS-FACTORIAL HepG2 Assay for human Estrogen-Related Receptor alpha (ERRa) (AID 2282971). Particulars: HepG2 Attagene TRANS reporter, ERRa transactivation. In short, it runs like this: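 HepG2 cells transiently transfected with multiplexed GAL4-UAS reporter units reading chimeric ERRa-Gal4 activity; 24 h compound exposure. Reporter mRNA measured by RT-PCR, 6-FAM labelling, HpaI digest and capillary electrophoresis; gain of signal fitted versus DMSO baseline.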

Experiment [13] can be described thus: ATG_M_32_TRANS: Attagene TRANS-FACTORIAL HepG2 Assay for M32 Transcription Factor (Internal Marker) (AID 2282984).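 Note: transcript level of a background control reporter unit measured by RT-PCR and capillary electrophoresis.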 Particulars: HepG2 Attagene TRANS M32 internal marker reporter. The gist of the method: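 Internal background reporter in transfected HepG2: after 24 h chemical exposure, RNA reverse-transcribed, reporter cDNA amplified, fluorescently labelled and HpaI-cut, then sized by capillary electrophoresis. Gain of signal fitted against DMSO control.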

The target of experiment [14] is Estrogen-related receptor gamma (Homo sapiens) (UniProt P62508). Put plainly: ATG_ERRg_TRANS: Attagene TRANS-FACTORIAL HepG2 Assay for human Estrogen-Related Receptor gamma (ERRg) (AID 2282977).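 Note: hits increase reporter signal over DMSO so potencies reflect activators.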 The conditions noted are these: HepG2 Attagene TRANS reporter, ERRg transactivation. The gist of the method:
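Induction of reporter transcripts through a chimeric NR-Gal4 protein is quantified in transfected human HepG2 liver cells after 24 h chemical exposure, using RT-PCR with capillary electrophoresis detection and DMSO as baseline.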

Sequence of human Vitamin D Receptor (VDR), VDR (gene 7421) (P11473 whole entry, looked up, the tested form may be a part): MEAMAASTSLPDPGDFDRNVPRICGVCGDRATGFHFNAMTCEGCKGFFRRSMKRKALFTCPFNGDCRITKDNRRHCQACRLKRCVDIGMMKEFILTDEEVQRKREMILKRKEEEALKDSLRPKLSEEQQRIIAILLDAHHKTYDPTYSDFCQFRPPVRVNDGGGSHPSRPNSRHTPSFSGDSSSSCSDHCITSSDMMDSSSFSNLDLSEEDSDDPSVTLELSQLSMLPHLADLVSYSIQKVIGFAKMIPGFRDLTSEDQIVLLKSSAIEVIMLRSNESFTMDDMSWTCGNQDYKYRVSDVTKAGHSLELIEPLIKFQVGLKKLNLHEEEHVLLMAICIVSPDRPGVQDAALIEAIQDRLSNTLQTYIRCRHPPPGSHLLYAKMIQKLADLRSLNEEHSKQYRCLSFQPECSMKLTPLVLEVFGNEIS
Sequence of Steroid hormone receptor ERR1 (Homo sapiens) (P11474 whole entry, looked up, the tested form may be a part): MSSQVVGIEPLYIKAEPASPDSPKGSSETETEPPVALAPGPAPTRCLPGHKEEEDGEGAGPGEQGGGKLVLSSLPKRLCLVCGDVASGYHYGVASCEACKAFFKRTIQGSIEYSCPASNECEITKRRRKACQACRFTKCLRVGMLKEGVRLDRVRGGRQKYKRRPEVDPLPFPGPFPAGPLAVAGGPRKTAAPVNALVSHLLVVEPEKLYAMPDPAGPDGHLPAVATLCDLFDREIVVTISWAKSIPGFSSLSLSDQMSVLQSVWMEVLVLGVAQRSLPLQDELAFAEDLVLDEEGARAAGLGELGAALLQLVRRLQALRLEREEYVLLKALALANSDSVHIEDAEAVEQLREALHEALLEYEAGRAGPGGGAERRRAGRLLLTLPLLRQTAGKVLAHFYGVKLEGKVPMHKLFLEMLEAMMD
Sequence of human RAR-related Orphan Receptor beta (RORb), RORB (gene 6096) (Q92753 whole entry, looked up, the tested form may be a part): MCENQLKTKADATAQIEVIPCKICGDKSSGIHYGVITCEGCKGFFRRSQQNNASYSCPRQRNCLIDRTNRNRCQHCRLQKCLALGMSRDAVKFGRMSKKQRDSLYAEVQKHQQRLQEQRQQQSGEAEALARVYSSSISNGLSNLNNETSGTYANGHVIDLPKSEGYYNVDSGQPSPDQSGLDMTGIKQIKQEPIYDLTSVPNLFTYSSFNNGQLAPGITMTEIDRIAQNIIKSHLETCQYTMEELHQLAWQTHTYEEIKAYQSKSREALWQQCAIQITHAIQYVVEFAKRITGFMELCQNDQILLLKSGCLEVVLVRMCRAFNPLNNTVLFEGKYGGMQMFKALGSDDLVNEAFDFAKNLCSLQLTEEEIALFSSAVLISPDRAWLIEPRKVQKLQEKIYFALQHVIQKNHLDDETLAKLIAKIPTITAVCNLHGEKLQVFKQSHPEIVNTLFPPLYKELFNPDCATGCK
Sequence of Oxysterols receptor LXR-beta (Homo sapiens) (P55055 whole entry, looked up, the tested form may be a part): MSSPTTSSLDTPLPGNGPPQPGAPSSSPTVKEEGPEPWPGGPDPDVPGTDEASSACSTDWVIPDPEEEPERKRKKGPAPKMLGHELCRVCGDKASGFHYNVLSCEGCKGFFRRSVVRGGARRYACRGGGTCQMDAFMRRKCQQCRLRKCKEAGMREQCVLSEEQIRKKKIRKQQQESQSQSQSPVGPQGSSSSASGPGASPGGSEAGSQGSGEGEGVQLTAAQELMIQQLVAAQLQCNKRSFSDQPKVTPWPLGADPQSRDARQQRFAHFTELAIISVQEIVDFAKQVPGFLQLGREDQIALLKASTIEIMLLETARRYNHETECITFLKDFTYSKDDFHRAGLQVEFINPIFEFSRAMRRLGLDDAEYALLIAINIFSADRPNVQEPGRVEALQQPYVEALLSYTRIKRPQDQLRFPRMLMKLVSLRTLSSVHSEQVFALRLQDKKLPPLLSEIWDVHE
Sequence of Estrogen-related receptor gamma (Homo sapiens) (P62508 whole entry, looked up, the tested form may be a part): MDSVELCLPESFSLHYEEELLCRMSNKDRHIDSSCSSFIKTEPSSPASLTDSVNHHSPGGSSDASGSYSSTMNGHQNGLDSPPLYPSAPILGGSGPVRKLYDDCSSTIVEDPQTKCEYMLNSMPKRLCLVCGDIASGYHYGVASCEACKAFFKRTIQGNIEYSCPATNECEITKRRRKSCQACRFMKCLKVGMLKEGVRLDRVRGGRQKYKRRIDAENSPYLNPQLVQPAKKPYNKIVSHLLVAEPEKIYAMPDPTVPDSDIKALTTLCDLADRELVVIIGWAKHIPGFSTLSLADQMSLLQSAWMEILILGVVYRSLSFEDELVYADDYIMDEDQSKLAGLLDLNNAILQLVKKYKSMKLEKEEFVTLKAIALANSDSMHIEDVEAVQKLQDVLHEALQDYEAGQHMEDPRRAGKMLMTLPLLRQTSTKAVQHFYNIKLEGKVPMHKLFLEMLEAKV
Sequence of Nuclear receptor subfamily 1 group I member 3 (Homo sapiens) (Q14994 whole entry, looked up, the tested form may be a part): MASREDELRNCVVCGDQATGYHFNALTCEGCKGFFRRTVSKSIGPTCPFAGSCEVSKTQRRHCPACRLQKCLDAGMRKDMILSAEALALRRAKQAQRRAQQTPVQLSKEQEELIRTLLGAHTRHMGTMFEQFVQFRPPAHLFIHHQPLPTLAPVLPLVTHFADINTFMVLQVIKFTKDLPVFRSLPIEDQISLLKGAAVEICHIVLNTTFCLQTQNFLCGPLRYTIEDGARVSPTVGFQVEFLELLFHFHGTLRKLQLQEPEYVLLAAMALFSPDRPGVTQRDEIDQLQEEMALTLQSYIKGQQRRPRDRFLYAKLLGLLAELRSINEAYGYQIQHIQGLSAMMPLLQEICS
Sequence of Aryl hydrocarbon receptor (Homo sapiens) (P35869 whole entry, looked up): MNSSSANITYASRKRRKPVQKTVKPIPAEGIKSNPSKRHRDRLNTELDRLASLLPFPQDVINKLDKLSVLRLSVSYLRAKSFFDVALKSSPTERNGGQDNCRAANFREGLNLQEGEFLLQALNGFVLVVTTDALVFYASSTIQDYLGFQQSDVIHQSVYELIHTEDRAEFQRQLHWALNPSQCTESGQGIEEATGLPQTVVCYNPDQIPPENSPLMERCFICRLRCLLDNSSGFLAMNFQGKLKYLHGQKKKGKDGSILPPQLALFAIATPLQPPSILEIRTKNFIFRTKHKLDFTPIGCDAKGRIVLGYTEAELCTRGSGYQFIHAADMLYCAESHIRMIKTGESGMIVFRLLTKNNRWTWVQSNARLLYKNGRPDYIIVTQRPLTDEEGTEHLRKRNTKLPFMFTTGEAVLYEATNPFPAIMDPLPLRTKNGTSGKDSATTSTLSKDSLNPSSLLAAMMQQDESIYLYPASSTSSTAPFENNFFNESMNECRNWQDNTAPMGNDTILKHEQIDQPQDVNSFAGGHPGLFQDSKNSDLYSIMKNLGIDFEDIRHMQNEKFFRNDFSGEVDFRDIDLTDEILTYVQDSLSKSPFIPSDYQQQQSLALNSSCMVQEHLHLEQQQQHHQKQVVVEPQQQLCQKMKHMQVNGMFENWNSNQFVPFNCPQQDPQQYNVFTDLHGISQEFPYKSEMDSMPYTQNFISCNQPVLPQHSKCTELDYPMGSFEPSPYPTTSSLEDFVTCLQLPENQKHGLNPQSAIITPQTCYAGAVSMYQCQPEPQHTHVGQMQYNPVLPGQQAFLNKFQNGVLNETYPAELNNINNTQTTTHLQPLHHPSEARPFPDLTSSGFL
Sequence of Estrogen receptor (Homo sapiens) (P03372 whole entry, looked up, the tested form may be a part): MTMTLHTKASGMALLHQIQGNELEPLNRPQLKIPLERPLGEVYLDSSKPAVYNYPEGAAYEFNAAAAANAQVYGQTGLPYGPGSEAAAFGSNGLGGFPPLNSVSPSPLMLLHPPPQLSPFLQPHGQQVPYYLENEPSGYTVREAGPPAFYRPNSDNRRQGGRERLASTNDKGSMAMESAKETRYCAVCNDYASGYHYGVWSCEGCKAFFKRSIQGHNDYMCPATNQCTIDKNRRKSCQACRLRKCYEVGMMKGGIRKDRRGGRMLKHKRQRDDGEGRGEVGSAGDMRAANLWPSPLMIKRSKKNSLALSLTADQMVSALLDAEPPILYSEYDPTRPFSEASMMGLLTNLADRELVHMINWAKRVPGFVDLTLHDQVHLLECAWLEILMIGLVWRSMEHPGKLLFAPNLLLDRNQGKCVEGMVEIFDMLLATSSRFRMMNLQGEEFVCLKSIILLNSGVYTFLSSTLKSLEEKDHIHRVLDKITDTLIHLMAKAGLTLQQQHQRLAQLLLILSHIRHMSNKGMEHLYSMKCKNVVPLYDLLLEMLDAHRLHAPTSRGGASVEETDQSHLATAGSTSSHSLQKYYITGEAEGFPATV

Regarding `O=C(C1CCCCC1)N1CC(=O)N2CCc3ccccc3C2C1` (configuration not stated), the AC50 in [1] is 27.8 µM (active). The call in experiment [2] and in experiment [3] was inactive.

In the case of `COc1c2occc2cc2ccc(=O)oc12`, in experiment [4], the molecule was called inactive.

As to `CC(=O)OC(C)(C)Cc1ccccc1`, the molecule was called inactive in experiment [5], in experiment [4], in experiment [6], in [7] and in experiment [8].

Regarding `OCCc1ccccn1`, the molecule was classed as inactive in experiment [9], in experiment [4] and in [6].

On to `Oc1ccc(Cl)cc1C1CCCC1`, for which the half-maximal activity concentration (AC50) is 8.73 µM (active) in experiment [10], 4.12 µM (active) in experiment [11] and 33.4 µM (active) in experiment [3]. Besides, the outcome in experiment [5] was inactive.

As to `Brc1ccc(Oc2ccc(Br)cc2)cc1`, the molecule was called inactive in experiment [9].

With `CCC(C)(CCC(C)C)C(=O)O` (configuration not stated), the call in experiment [12], in [13], in experiment [4], in experiment [6], in experiment [7] and in experiment [8] was inactive.

As for `CCO[Si](CCCN)(OCC)OCC`, the result in experiment [10], in experiment [12], in experiment [14], in experiment [4] and in [7] was inactive.

As for `CCOC(=O)c1ccccc1`, the molecule was classed as inactive in experiment [10], in experiment [12], in [14], in experiment [5], in experiment [13] and in [3]. In addition, the call in experiment [4], in experiment [7] and in experiment [8] was inactive.

`COc1ccc2ccccc2c1`: the result in experiment [1], in [2], in experiment [10], in [11] and in experiment [13] was inactive.
